{"source": "PubChem BioAssay AID2283174", "about": "(EPA ToxCast)", "note": "Calls of active or inactive are those of the source. Rule for the calls: active = hit-call score of the fitted dose curve at least 0.9, where 1 is the maximum; inactive = score below 0.9."}
{"biological_target": "human Mitogen-Activated Protein Kinase 11 (MAPK 11), MAPK11 (gene 5600) (UniProt Q15759)", "sequence (Q15759 whole entry, looked up)": "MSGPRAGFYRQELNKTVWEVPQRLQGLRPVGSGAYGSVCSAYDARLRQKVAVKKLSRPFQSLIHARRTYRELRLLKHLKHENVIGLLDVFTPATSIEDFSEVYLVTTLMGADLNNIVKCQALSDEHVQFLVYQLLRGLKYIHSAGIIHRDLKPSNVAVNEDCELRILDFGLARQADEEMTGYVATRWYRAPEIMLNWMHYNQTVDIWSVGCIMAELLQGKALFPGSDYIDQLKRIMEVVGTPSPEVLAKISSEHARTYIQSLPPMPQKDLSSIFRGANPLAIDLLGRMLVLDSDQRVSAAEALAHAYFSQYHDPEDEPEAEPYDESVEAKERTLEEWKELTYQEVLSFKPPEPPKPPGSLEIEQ", "experiment": "NVS_ENZ_hMAPK11: NovaScreen (NVS) Enzymatic Assay for human Mitogen-Activated Protein Kinase 11 (MAPK 11)", "procedure": "NVS_ENZ_hMAPK11 is a biochemical, single-readout assay that uses extracted gene-proteins in a cell-free assay. Measurements were taken 0 hour after chemical dosing in a 384-well plate.NVS_ENZ_hMAPK11 is one of one assay component(s) measured or calculated from the NVS_ENZ_hMAPK11 assay. It is designed to make measurements of enzyme activity, a form of enzyme reporter, as detected with fluorescence intensity signals by Fluorescence and electrophoretic mobility shift technology.Data from the assay component NVS_ENZ_hMAPK11 was analyzed into 1 assay endpoint. This assay endpoint, NVS_ENZ_hMAPK11, was analyzed in the positive analysis fitting direction relative to DMSO as the negative control and baseline of activity. Using a type of enzyme reporter, loss-of-signal activity can be used to understand changes in the enzymatic activity as they relate to the gene MAPK11. Furthermore, this assay endpoint can be referred to as a primary readout, because this assay has produced multiple assay endpoints where this one serves a enzymatic activity function. To generalize the intended target to other relatable targets, this assay endpoint is annotated to the kinase intended target family, where the subfamily is serine/threonine kinase.\nBinding assays used specific radioligands (tritiated, iodinated) with non-radioactive competitive displacement ligands in agonist or antagonist protocols (as indicated) and various reference compounds and inhibitors to titrate specific binding to receptors and transporters. Most enzyme assays (CYPs, kinases, phosphatases, proteases, HDACs) used recombinant protein and specific substrates (fluorescence mostly, some colorimetric and radioactive) and inhibitors, followed by a biochemical separation of substrate and product. All assays for the biochemical HTS were initially run in duplicate at a single concentration (10 uM for CYP450 assays and 25 uM for all others). Assay-chemical combinations meeting a pre-defined threshold (e.g., 30% inhibition and other criteria defined below) were then run in singleton concentration-response format with maximum concentration of 20 uM for CYPs and 50 uM for all others. Each assay was run with positive and negative controls, and concurrent controls on every plate. The follow-up (secondary) screen tested active chemical-pairs in concentration series, as well as a few additional assays not tested in the primary screen, some selected negative inactives, and several cases re-run in the concentration series for confirmatory purposes."}
{"smiles": "C[Si](Cn1cncn1)(c1ccc(F)cc1)c1ccc(F)cc1", "outcome": "inactive"}
{"smiles": "CC(C)(C)C(O)/C(=C\\c1ccc(Cl)cc1Cl)n1cncn1", "note": "(centres undefined)", "outcome": "inactive"}
{"smiles": "Fc1ccc(Oc2ccnc3cc(Cl)cc(Cl)c23)cc1", "outcome": "inactive"}
{"smiles": "COc1nc(C)nc(NC(=O)NS(=O)(=O)c2ccccc2CCC(F)(F)F)n1", "outcome": "inactive"}
